Assay results reported in PubChem BioAssay (EPA / NIEHS).
Results filed as inconclusive are left out. Calls of active or inactive are those of the source. How the source made its calls, unless noted: active means hit-call score of the fitted dose curve at least 0.9, where 1 is the maximum; inactive means score below 0.9.

Assays:
[1] = target: Nuclear receptor subfamily 4 group A member 2 (Homo sapiens) (UniProt P43354); assay: ATG_NURR1_TRANS: Attagene TRANS-FACTORIAL HepG2 Assay for human Nuclear Receptor Related Protein 1 (NURR1) (AID 2282985; active means hit-call score of the fitted dose curve at least 0.9, where 1 is the maximum); details: HepG2 Attagene TRANS reporter, mRNA readout
Summary of the method: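 Measures transcriptional activation by an exogenous NR-Gal4 chimera in transfected HepG2 liver cells. After 24 h, reporter RNA is reverse-transcribed, amplified and resolved by capillary electrophoresis; DMSO defines baseline.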

[2] = target: Transcriptional activator Myb (Homo sapiens) (UniProt P10242); assay: ATG_Myb_CIS: Attagene CIS-FACTORIAL HepG2 Assay for human Myeloblastosis (Myb) Proto-Oncogene Transcription Factor (AID 2282986); details: HepG2 Attagene CIS-FACTORIAL Myb reporter transcription; actives raise or lower the signal
Summary of the method: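 After 24 h of compound dosing, total RNA from transfected HepG2 cells is reverse-transcribed and the reporter sequences amplified, labeled and separated by capillary electrophoresis. Values come from bidirectional fitting against DMSO.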

[3] = target: Nuclear respiratory factor 1 (Homo sapiens) (UniProt Q16656); assay: ATG_NRF1_CIS: Attagene CIS-FACTORIAL HepG2 Assay for human Nuclear Respiratory Factor 1 (NRF1) Orphan Gene (AID 2282987); details: HepG2 NRF1 cis-element reporter, Attagene multiplex; actives raise or lower the signal
Summary of the method: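 Measured: fluorescent reporter-specific RT-PCR products from transfected HepG2 cells, separated by capillary electrophoresis. Exposure lasted 24 h. Analysis used bidirectional curve fitting with DMSO as negative control.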

[4] = ATG_NFI_CIS: Attagene CIS-FACTORIAL HepG2 Assay for human Nuclear Factor I (NFI) (AID 2282989); details: HepG2 cis-regulatory reporter, NFI response element transcription; actives raise or lower the signal
Summary of the method: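 HepG2 cells transiently transfected with cis-element-driven multiplexed reporter transcription units, dosed for 24 h. Reporter mRNA quantified by RT-PCR, fluorescent labelling, HpaI digestion and capillary electrophoresis; bidirectional fit versus DMSO baseline.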

[5] = target: Myc proto-oncogene protein (Homo sapiens) (UniProt P01106); assay: ATG_Myc_CIS: Attagene CIS-FACTORIAL HepG2 Assay for human Myelocytomatosis (Myc) Proto-Oncogene Transcription Factor (AID 2282990); details: HepG2, Attagene cis-reporter transcription factor activity; actives raise or lower the signal
Summary of the method: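 HepG2, transient MRTU transfection (cis promoters, endogenous TFs); 24 h dosing; TriZol RNA → oligo(dT) RT → PCR → 6-FAM primer extension → HpaI cut → CE. Bidirectional fit vs DMSO.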

[6] = ATG_NF_kB_CIS: Attagene CIS-FACTORIAL HepG2 Assay for human Nuclear Factor Kappa B (NF-kB) (AID 2282991); details: HepG2 Attagene cis-factorial NF-kB reporter mRNA; actives raise or lower the signal
Summary of the method: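 Fluorescence of labelled RT-PCR products separated by capillary electrophoresis gives reporter mRNA levels from transfected HepG2 cells exposed 24 h; values are fitted in both directions relative to DMSO.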

[7] = ATG_NRF2_ARE_CIS: Attagene CIS-FACTORIAL HepG2 Assay for human Nuclear Factor Erythroid 2 Related Factor 2 (NFR2) response to Antioxidant Response Elements (ARE) (AID 2282992); details: HepG2 Attagene ARE/NRF2 reporter, transcription factor activity; actives raise or lower the signal
Summary of the method: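 Using transiently transfected HepG2 cells exposed for 24 h, reporter mRNA levels were determined by RT-PCR with fluorescent primer extension and capillary electrophoresis, analysed for gain or loss of signal against DMSO.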

[8] = ATG_Oct_MLP_CIS: Attagene CIS-FACTORIAL HepG2 Assay for human Octamer-Binding Transcription Factor (Oct) (AID 2282993); details: HepG2 Attagene cis-factorial Oct reporter, mRNA; actives raise or lower the signal
Summary of the method: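 HepG2 cells transiently transfected with cis-promoter-driven multiplexed reporter transcription units, dosed for 24 h. Reporter mRNA quantified by RT-PCR, fluorescent labelling, HpaI digestion and capillary electrophoresis; bidirectional fits versus DMSO baseline.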

[9] = target: Cellular tumor antigen p53 (Homo sapiens) (UniProt P04637); assay: ATG_p53_CIS: Attagene CIS-FACTORIAL HepG2 Assay for human p53 Transcription Factor (AID 2282994); details: HepG2 p53 cis-element reporter, Attagene mRNA; actives raise or lower the signal
Summary of the method: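 In HepG2 cells, reporter transcription units under cis-regulatory promoters were transiently introduced. Following 24 h treatment, RNA was processed to labelled, digested cDNA fragments read by capillary electrophoresis; fitting was bidirectional versus DMSO.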

[10] = BSK_3C_TissueFactor: BioMAP Diversity Plus: 3C Assay for Tissue Factor Biomarker Activity (AID 2282997); details: BioMAP 3C HUVEC, tissue factor biomarker readout; actives raise or lower the signal
Summary of the method: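 Tissue factor on primary human umbilical vein endothelium was read by ELISA 24 h after dosing, gain or loss relative to DMSO. Cytotoxicity ran alongside via SRB (0.1%, TCA-fixed, 560 nm).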

[11] = BSK_3C_uPAR: BioMAP Diversity Plus: 3C Assay for Urokinase-type plasminogen activator receptor (uPAR) Biomarker Activity (AID 2282998); details: BioMAP 3C HUVEC, uPAR biomarker ELISA; actives raise or lower the signal
Summary of the method: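 Human umbilical vein endothelial primary cells were exposed to test chemical for 24 h. Cell-surface uPAR was then quantified by ELISA, and responses were fitted bidirectionally against DMSO as negative control and baseline.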

[12] = BSK_3C_VCAM1: BioMAP Diversity Plus: 3C Assay for Vascular cell adhesion molecule 1 (VCAM1) Biomarker Activity (AID 2282999); details: BioMAP 3C HUVEC, VCAM1 ELISA, cytokine-stimulated; actives raise or lower the signal
Summary of the method: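 Activity fitted in both directions relative to DMSO, with ELISA measurement of the surface marker on primary HUVEC (3C) at 24 h post-treatment; parallel SRB staining (0.1% SRB, TCA-fixed, 560 nm) flagged overt cytotoxicity.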

[13] = target: human Peroxisome Proliferator-activated Receptor delta (PPARd), PPARD (gene 5467) (UniProt Q03181); assay: ATG_PPARd_TRANS: Attagene TRANS-FACTORIAL HepG2 Assay for human Peroxisome Proliferator-activated Receptor delta (PPARd) (AID 2283002; active means hit-call score of the fitted dose curve at least 0.9, where 1 is the maximum)
Summary of the method: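 Transient HepG2 transfection (multiple GAL4-UAS RTUs, chimeric receptor-Gal4); 24 h dosing; total RNA → oligo(dT) RT → PCR → 6-FAM primer extension → HpaI cut → CE. Positive direction vs DMSO.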

[14] = read-out: Intercellular Adhesion Molecule 1 (ICAM1), ICAM1 (gene 3383); assay: BSK_3C_ICAM1: BioMAP Diversity Plus: 3C Assay for Intercellular Adhesion Molecule 1 (ICAM1) Biomarker Activity (AID 2283003); details: primary human endothelial cells (HUVEC); actives raise or lower the signal
Summary of the method: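 Using DMSO as baseline, bidirectional curve fitting was applied to ICAM-1 ELISA signals from HUVEC in the 3C system, measured 24 h after compound addition.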

[15] = target: human Retinoic Acid Receptor beta (RARb), RARB (gene 5915) (UniProt P10826); assay: ATG_RARb_TRANS: Attagene TRANS-FACTORIAL HepG2 Assay for human Retinoic Acid Receptor beta (AID 2283004; active means hit-call score of the fitted dose curve at least 0.9, where 1 is the maximum)
Summary of the method: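 Induction of reporter mRNA from a chimeric RARb-Gal4 construct was measured by RT-PCR, FAM labelling, HpaI digestion and capillary electrophoresis. Measurements followed 24 h compound treatment of transiently transfected human HepG2 liver cells, with DMSO as baseline.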

[16] = target: Retinoic acid receptor alpha (Homo sapiens) (UniProt P10276); assay: ATG_RARa_TRANS: Attagene TRANS-FACTORIAL HepG2 Assay for human Retinoic Acid Receptor alpha (RARa) (AID 2283005; active means hit-call score of the fitted dose curve at least 0.9, where 1 is the maximum;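 on AC50: potency for increased reporter signal meaning RARa activation over DMSO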)
Summary of the method: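 Reporter transcripts, measured by RT-PCR with fluorescent labeling and capillary electrophoresis after 24 h dosing, reflect activity of an exogenous human RARa–GAL4 fusion in transiently transfected HepG2. Fitted for increase relative to DMSO.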

[17] = BSK_3C_Proliferation: Cell Proliferation Assessment in the BioMAP Diversity Plus: 3C Assay (AID 2283006); details: primary human endothelial cells (HUVEC);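 on AC50: potency may reflect either rise or fall in cell number versus DMSO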
Summary of the method: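 Measured here: sulforhodamine B (0.1%) staining of TCA-fixed sub-confluent umbilical vein endothelial cultures 48 h post-dosing, absorbance 560 nm. DMSO served as negative control and baseline; both signal gain and loss were modelled.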

[18] = target: Peroxisome proliferator-activated receptor gamma (Homo sapiens) (UniProt P37231); assay: ATG_PPARg_TRANS: Attagene TRANS-FACTORIAL HepG2 Assay for human Peroxisome Proliferator-activated Receptor-gamma (PPARg) (AID 2283007; active means hit-call score of the fitted dose curve at least 0.9, where 1 is the maximum)
Summary of the method: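 Twenty-four hours after chemical dosing of transiently transfected HepG2 cells, isolated RNA was converted to cDNA, reporter sequences amplified and 6-FAM-labelled, then HpaI-digested and analysed by capillary electrophoresis. Signal increase against DMSO was fitted.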

[19] = target: human Peroxisome Proliferator-activated Receptor alpha (PPARa), PPARA (gene 5465) (UniProt Q07869); assay: ATG_PPARa_TRANS: Attagene TRANS-FACTORIAL HepG2 Assay for human Peroxisome Proliferator-activated Receptor alpha (PPARa) (AID 2283001; active means hit-call score of the fitted dose curve at least 0.9, where 1 is the maximum)
Summary of the method: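 Transfected HepG2 cells treated with test chemical for 24 h. RNA isolated, reverse-transcribed with oligo(dT), PCR-amplified, FAM-labelled and HpaI-digested. Fragments sized by capillary electrophoresis; gain-of-signal fit relative to DMSO.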

Sequence of Cellular tumor antigen p53 (Homo sapiens) (P04637 whole entry, looked up, the tested form may be a part): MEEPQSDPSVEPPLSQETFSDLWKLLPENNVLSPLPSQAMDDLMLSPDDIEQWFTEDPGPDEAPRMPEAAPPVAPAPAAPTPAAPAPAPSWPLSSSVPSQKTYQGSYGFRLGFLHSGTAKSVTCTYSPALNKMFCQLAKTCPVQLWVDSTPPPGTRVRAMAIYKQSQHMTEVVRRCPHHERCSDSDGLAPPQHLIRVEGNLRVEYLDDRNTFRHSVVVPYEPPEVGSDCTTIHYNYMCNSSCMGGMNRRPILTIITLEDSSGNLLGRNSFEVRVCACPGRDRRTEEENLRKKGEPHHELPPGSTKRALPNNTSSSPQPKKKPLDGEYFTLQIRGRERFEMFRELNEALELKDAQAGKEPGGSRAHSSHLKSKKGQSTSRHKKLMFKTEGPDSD
Sequence of Peroxisome proliferator-activated receptor gamma (Homo sapiens) (P37231 whole entry, looked up): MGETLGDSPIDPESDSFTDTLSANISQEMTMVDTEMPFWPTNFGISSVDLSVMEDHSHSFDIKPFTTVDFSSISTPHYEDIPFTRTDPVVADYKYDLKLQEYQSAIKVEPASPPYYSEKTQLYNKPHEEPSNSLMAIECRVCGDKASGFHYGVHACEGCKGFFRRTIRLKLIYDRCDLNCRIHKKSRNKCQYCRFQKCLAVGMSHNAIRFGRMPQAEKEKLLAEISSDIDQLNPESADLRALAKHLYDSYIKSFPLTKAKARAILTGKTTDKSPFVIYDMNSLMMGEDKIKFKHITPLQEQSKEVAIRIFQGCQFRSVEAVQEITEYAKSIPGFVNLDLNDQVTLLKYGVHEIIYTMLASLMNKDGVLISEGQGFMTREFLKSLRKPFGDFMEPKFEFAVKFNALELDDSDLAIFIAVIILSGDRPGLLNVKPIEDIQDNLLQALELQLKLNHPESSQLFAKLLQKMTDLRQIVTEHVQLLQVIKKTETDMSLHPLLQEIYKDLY
Sequence of Nuclear respiratory factor 1 (Homo sapiens) (Q16656 whole entry, looked up): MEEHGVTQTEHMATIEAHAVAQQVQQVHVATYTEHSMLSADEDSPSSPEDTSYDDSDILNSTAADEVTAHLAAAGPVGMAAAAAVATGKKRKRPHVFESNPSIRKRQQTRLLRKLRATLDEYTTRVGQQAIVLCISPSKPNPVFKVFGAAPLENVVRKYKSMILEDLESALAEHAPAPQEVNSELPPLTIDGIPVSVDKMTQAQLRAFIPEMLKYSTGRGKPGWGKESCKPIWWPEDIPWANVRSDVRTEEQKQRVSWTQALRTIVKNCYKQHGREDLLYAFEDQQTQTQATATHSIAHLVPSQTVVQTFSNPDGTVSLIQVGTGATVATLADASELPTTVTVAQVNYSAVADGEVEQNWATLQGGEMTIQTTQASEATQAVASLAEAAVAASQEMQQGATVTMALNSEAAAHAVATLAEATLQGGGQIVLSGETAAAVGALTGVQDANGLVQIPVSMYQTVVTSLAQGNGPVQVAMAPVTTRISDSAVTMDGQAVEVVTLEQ
Sequence of human Retinoic Acid Receptor beta (RARb), RARB (gene 5915) (P10826 whole entry, looked up, the tested form may be a part): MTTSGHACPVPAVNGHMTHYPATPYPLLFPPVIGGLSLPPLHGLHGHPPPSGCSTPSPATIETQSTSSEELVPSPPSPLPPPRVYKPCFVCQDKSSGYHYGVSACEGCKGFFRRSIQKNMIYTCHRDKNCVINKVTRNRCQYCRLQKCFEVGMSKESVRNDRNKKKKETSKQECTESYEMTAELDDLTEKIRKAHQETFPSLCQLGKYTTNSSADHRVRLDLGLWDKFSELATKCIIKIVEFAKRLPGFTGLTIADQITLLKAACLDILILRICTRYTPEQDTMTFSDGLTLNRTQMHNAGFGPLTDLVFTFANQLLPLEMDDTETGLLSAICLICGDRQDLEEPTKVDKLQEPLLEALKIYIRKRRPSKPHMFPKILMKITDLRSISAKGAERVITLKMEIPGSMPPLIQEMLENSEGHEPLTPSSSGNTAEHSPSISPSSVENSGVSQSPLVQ
Sequence of Nuclear receptor subfamily 4 group A member 2 (Homo sapiens) (P43354 whole entry, looked up, the tested form may be a part): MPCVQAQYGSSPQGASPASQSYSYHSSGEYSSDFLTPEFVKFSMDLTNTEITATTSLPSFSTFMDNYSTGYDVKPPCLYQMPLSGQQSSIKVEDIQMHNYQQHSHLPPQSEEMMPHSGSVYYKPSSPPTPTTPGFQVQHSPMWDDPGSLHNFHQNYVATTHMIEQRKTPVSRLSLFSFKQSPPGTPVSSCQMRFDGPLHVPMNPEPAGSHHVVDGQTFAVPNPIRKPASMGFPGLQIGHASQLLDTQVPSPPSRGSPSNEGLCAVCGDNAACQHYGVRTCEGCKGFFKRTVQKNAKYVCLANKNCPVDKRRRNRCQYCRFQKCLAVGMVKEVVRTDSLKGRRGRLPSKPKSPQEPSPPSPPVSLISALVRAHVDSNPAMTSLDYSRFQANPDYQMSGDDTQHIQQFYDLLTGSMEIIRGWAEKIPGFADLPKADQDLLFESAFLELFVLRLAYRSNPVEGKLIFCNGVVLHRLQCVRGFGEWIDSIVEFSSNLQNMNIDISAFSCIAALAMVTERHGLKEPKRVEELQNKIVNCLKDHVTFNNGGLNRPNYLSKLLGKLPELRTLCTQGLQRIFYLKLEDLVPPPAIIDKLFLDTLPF
Sequence of Transcriptional activator Myb (Homo sapiens) (P10242 whole entry, looked up): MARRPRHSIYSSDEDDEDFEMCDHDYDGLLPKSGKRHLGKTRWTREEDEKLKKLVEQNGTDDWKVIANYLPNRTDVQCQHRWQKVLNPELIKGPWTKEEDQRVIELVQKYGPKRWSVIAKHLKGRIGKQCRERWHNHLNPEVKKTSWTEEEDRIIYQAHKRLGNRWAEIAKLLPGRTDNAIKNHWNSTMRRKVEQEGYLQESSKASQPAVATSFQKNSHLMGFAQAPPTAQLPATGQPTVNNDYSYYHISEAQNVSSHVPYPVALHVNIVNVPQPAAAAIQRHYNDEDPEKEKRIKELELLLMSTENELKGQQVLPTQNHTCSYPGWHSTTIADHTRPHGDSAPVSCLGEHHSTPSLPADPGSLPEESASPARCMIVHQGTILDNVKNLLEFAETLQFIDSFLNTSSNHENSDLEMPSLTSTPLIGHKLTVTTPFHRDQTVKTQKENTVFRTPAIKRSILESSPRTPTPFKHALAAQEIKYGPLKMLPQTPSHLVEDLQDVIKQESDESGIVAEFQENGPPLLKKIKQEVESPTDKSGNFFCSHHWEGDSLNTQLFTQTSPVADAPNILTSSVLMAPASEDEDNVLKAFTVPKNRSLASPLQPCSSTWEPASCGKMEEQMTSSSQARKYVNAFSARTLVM
Sequence of Retinoic acid receptor alpha (Homo sapiens) (P10276 whole entry, looked up, the tested form may be a part): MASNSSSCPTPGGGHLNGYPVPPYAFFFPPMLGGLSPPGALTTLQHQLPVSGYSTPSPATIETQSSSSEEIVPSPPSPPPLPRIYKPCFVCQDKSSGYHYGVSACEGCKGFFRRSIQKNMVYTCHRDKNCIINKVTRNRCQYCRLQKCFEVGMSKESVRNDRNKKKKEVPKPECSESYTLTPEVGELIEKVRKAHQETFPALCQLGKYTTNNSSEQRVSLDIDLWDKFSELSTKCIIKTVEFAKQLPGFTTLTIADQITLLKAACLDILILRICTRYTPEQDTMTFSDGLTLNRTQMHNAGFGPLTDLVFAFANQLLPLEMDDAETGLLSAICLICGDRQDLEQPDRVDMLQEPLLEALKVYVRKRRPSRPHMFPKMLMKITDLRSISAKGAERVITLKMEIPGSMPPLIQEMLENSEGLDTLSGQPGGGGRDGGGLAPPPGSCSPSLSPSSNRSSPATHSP
Sequence of Myc proto-oncogene protein (Homo sapiens) (P01106 whole entry, looked up): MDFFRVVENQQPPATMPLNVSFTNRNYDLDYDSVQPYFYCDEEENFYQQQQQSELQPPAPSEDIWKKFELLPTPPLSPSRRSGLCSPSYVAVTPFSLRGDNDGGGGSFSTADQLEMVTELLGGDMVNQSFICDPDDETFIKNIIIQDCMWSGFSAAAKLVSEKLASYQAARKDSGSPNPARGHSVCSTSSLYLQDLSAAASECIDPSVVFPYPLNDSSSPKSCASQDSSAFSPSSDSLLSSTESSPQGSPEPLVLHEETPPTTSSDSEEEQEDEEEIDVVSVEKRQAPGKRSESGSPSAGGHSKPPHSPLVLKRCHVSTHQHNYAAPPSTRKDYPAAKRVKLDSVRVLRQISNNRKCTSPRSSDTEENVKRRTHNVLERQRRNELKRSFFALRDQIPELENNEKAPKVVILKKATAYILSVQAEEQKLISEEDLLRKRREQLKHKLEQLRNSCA
Sequence of human Peroxisome Proliferator-activated Receptor alpha (PPARa), PPARA (gene 5465) (Q07869 whole entry, looked up, the tested form may be a part): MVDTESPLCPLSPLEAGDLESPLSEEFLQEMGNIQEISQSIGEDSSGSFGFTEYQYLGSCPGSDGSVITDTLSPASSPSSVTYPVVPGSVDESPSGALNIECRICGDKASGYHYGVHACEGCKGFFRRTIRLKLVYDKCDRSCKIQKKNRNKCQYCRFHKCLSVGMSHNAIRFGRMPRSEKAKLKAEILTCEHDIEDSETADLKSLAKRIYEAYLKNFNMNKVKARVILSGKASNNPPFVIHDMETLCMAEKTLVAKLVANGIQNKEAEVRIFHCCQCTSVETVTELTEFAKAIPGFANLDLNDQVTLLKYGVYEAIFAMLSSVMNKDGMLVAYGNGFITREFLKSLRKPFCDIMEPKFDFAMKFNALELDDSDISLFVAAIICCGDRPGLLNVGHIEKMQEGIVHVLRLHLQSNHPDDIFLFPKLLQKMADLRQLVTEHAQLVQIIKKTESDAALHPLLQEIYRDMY
Sequence of human Peroxisome Proliferator-activated Receptor delta (PPARd), PPARD (gene 5467) (Q03181 whole entry, looked up, the tested form may be a part): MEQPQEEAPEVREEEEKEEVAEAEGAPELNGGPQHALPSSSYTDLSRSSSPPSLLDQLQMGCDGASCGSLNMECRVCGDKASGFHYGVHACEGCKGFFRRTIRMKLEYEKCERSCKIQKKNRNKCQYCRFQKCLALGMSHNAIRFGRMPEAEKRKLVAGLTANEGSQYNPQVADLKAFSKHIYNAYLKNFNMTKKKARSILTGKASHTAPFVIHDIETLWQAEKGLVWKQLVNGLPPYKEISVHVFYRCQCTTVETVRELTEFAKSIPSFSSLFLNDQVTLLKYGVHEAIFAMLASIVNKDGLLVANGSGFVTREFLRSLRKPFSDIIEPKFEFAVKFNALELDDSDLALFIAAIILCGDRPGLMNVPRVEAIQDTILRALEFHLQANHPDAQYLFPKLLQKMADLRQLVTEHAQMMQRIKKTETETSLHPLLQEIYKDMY

With `CNC(=O)N(C)c1nnc(C(C)(C)C)s1` the outcome [1] was “inactive”, the outcome [2] was “inactive” and the outcome [3] was “inactive”. For the same molecule, the outcome [4] was “inactive”, the outcome [5] was “inactive” and the outcome [6] was “inactive”. The AC50 [7] was 60.1 µM (active), the outcome [8] was “inactive” and the outcome [9] was “inactive”. For the same molecule, the outcome [10] was “inactive”, the outcome [11] was “inactive” and the outcome [12] was “inactive”. For the same molecule, the outcome [13] was “inactive”, the outcome [14] was “inactive” and the outcome [15] was “inactive”. The outcome [16] was “inactive”, the outcome [17] was “inactive” and the outcome [18] was “inactive”.
In the case of `C=C(C)CN(CC)c1c([N+](=O)[O-])cc(C(F)(F)F)cc1[N+](=O)[O-]`, the outcome [1] is reported as “inactive”, the outcome [2] is reported as “inactive” and the outcome [3] is reported as “inactive”. The outcome [4] was “inactive”, the outcome [5] was “inactive” and the outcome [6] was “inactive”. The AC50 [7] was 4.69 µM (active), the outcome [8] was “inactive” and the outcome [9] was “inactive”. For the same molecule, the outcome [10] was “inactive”, the outcome [11] was “inactive” and the outcome [12] was “inactive”. For the same molecule, the outcome [14] was “inactive”, the outcome [15] was “inactive” and the AC50 [16] was 30.2 µM (active). The AC50 [17] was 33.4 µM (active) and the outcome [18] was “inactive”.
In the case of `Clc1nc(Cl)nc(Nc2ccccc2Cl)n1`, the outcome [1] is reported as “inactive”, the outcome [2] is reported as “inactive” and the outcome [3] is reported as “inactive”. The outcome [4] was “inactive”, the outcome [5] was “inactive” and the outcome [6] was “inactive”. For the same molecule, the AC50 [7] was 29.4 µM (active), the outcome [8] was “inactive” and the outcome [9] was “inactive”. The outcome [10] was “inactive”, the outcome [11] was “inactive” and the outcome [12] was “inactive”. The outcome [14] was “inactive”, the outcome [16] was “inactive” and the outcome [17] was “inactive”. For the same molecule, the AC50 [18] was 9.95 µM (active).
In the case of `Nc1c(Cl)c(Cl)nc(C(=O)O)c1Cl`, the outcome [1] is reported as “inactive”, the outcome [2] is reported as “inactive” and the outcome [3] is reported as “inactive”. The outcome [4] was “inactive”, the outcome [5] was “inactive” and the outcome [6] was “inactive”. For the same molecule, the AC50 [7] was 50 µM (active), the outcome [8] was “inactive” and the outcome [9] was “inactive”. The outcome [10] was “inactive”, the outcome [11] was “inactive” and the outcome [12] was “inactive”. The outcome [19] was “inactive”, the outcome [14] was “inactive” and the outcome [17] was “inactive”. The outcome [18] was “inactive”.
In the case of `CCC(C)n1c(=O)[nH]c(C)c(Br)c1=O` (configuration not stated), the outcome [1] is reported as “inactive”, the outcome [2] is reported as “inactive” and the outcome [3] is reported as “inactive”. For the same molecule, the outcome [4] was “inactive”, the outcome [5] was “inactive” and the outcome [6] was “inactive”. The outcome [7] was “inactive”, the outcome [8] was “inactive” and the outcome [9] was “inactive”. The outcome [10] was “inactive”, the outcome [11] was “inactive” and the outcome [12] was “inactive”. The outcome [19] was “inactive”, the outcome [14] was “inactive” and the outcome [17] was “inactive”.
With `CCNP(=S)(OC)O/C(C)=C/C(=O)OC(C)C` (configuration not stated) the outcome [1] was “inactive”, the outcome [2] was “inactive” and the outcome [3] was “inactive”. The outcome [4] was “inactive”, the outcome [5] was “inactive” and the outcome [6] was “inactive”. For the same molecule, the AC50 [7] was 7.44 µM (active), the outcome [8] was “inactive” and the outcome [9] was “inactive”. The outcome [10] was “inactive”, the outcome [11] was “inactive” and the outcome [12] was “inactive”. The outcome [14] was “inactive”, the outcome [15] was “inactive” and the AC50 [16] was 22.1 µM (active). For the same molecule, the outcome [17] was “inactive” and the AC50 [18] was 29.6 µM (active).
For `CC(C)=CC1C(C(=O)OCc2coc(Cc3ccccc3)c2)C1(C)C` (configuration not stated), the AC50 [1] was 33.9 µM (active), the outcome [2] was “inactive” and the outcome [3] was “inactive”. For the same molecule, the outcome [4] was “inactive”, the outcome [5] was “inactive” and the outcome [6] was “inactive”. For the same molecule, the AC50 [7] was 13.8 µM (active), the AC50 [8] was 6.38 µM (active) and the outcome [10] was “inactive”. For the same molecule, the AC50 [11] was 12 µM (active), the outcome [12] was “inactive” and the outcome [19] was “inactive”. For the same molecule, the outcome [13] was “inactive”, the outcome [14] was “inactive” and the outcome [15] was “inactive”. For the same molecule, the outcome [16] was “inactive”, the AC50 [17] was 10.3 µM (active) and the AC50 [18] was 13.1 µM (active).
